Test results reported in PubChem BioAssay (NCATS).
Records with an inconclusive call do not appear. Calls of active or inactive are those of the source. Unless noted, the call rests on the fitted dose curve; in most records, active means well fitted curve in either direction with a large enough effect (not every such curve was filed as active); inconclusive means small, poorly fitted or top-dose-only effect, or another doubt; inactive means flat fitted curve, though single readings scatter.

How the values were obtained:
[1] = target: Lysosomal acid glucosylceramidase (Homo sapiens) (UniProt P04062); test: Glucocerebrosidase-p2 (AID 348; in the data active means potency below about 10 µM; further: potency means the concentration at half of the fitted maximal effect); conditions: purified GBA, blue fluorogenic substrate, 40 min
Method in brief: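 Normal human glucocerebrosidase (0.2 nM) with blue fluorogenic substrate (80 uM final) in citrate/phosphate pH 5.9 with 10mM sodium taurocholate, 0.01% tween-20; 40 min RT, NaOH/glycine stop; fluorescence Ex 365/Em 440; AC50 from a titration from 0.6 nM upwards.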

[2] = AP1 Signaling Pathway (AID 357); conditions: ME-180 AP-1-bla reporter, EGF-induced, beta-lactamase ratio, 5 h; at 7.69 µM (top of the series) unless noted; further: on the % scale 0 is the no-effect control and ±100 the full control effect
Method in brief: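 ME-180 cells with beta-lactamase reporter under AP-1 response element, stimulated with EC50 EGF; compounds tested in titration series, 5 h at 37 °C. CCF4 substrate added 2.5 h at room temperature; 460/530 nm emission ratio gave %activity and AC50.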

[3] = NFAT Signaling Pathway (AID 444); conditions: Jurkat NFAT-bla M1, carbachol, beta-lactamase ratio, 5 h; at 7.69 µM (top of the series) unless noted;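 further: carbachol stimulus at about its EC50 of 1 µM final; on the % scale 0 is the no-effect control and ±100 the full control effect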
Method in brief: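 Jurkat cells carrying an NFAT-driven β-lactamase reporter and co-transfected muscarinic M1 receptor were treated with compound plus carbachol (1 uM final, an EC50 level) for 5 h at 37 °C. CCF4 loading followed for 1 h at RT; 460/530 nm ratio gave %activity.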

[4] = Stat Signaling Pathway (AID 446); conditions: ME-180 (cervical carcinoma) SIE beta-lactamase reporter, IL-6 stimulated, 5 h; at 7.69 µM (top of the series) unless noted;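 further: ME-180 cervical cancer cells given 40 pM IL-6 alongside compound; SIE-controlled beta-lactamase reporter measured as 460/530 nm FRET emission ratio; on the % scale 0 is the no-effect control and ±100 the full control effect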
Method in brief: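 FRET read-out (405 nm excitation, 460/530 nm emission) of a beta-lactamase reporter under a STAT-inducible element in ME-180 cervical carcinoma cells. Cells with compound receive 40 pM IL-6 for 5 h. Values are normalised to AC90 stimulation and AC90 JAK-inhibitor controls.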

[5] = target: Glucocorticoid receptor (Homo sapiens) (UniProt P04150); test: GR-GFP Redistribution (AID 450;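 active means compounds whose dose series gives a full or clear partial fitted curve of increased nuclear translocation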; further: potency means the concentration at half of the fitted maximal effect); conditions: U2OS GR-GFP nuclear translocation, laser cytometry, 2 h
[6] = target: Glucocorticoid receptor (Homo sapiens) (UniProt P04150); test: GR-EFC Redistribution (AID 451; calls by dose curve; further: potency means the concentration at half of the fitted maximal effect); conditions: CHO-K1 GR-EFC translocation, beta-gal luminescence, 2 h
Method in brief: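 CHO-K1 cells stably expressing nuclear-localized β-gal enzyme acceptor and GR fused C-terminally to the enzyme donor fragment; ligand-driven nuclear translocation restores β-gal by complementation. Compounds titrated up to 46 uM final, 2 h at 37 °C; luminescence read.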

[7] = target: Mitogen-activated protein kinase 10 (Mus musculus) (UniProt Q61831); test: JNK3 AlphaScreen Assay (AID 530); conditions: JNK3 lysate, c-Jun phosphorylation; series mostly up to 57.1 µM;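 further: kinase came from lysate of stimulated human HepG2 cells; signal reports phosphorylation of biotinylated GST-cJun 1-79 at Ser73 with 10 µM ATP; on the % scale 0 is the no-effect control and ±100 the full control effect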
Method in brief: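 Phosphorylation of biotinylated GST-cJun(1-79) at Ser73 is measured by AlphaScreen proximity luminescence. Enzyme is JNK3 in HepG2 lysates activated with interleukin-1beta and tumor necrosis factor alpha; ATP is 10 uM final.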

[8] = target: 3',5'-cyclic-AMP phosphodiesterase 4B (Homo sapiens) (UniProt Q07343); test: qHTS Assay for Inhibitors of PDE-IV (AID 607; active means well fitted activation curve with a large enough effect in the main read-out, with a control signal flat, not every such curve was filed as active; further: % of control where 0% means no effect); conditions: HEK293 ACTOne CNG channel cells, membrane potential fluorescence; series mostly up to 22.9 µM
Method in brief: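 Cell-based read-out of cAMP via a modified cyclic nucleotide-gated channel and membrane potential dye (535/590 nm) in HEK293 cells expressing PDE4 endogenously. Compounds tested up to 22.9 uM final; 100 uM RO 20-1724 reference.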

[9] = Confirmation and Secondary Assay for Modulators of Hemoglobin Beta Chain Splicing at IVS2 654 locus (AID 910; active means well fitted curve in the direction sought with a large enough effect; an effect the other way counts as inactive or inconclusive;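 further: per-well total GFP intensity by laser scanning cytometry after 2-day treatment; % of control where 0% means no effect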); conditions: HeLa EGFP-654 splicing reporter, GFP fluorescence, 48 h; series mostly up to 38.3 µM
Method in brief: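 HeLa cells stably carrying EGFP interrupted by mutant beta-globin IVS2-654 intron (CMV-driven) were treated with compound for 2 days at 37C; corrected splicing was scored as total peak GFP intensity per well (488 nm excitation, 500-520 nm emission).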

[10] = Confirmation and Secondary Assay for Modulators of Hemoglobin Beta Chain Splicing at IVS2 705 locus (AID 930; active means well fitted curve in the direction sought with a large enough effect; an effect the other way counts as inactive or inconclusive;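 further: HeLa cells stably expressing the EGFP-705 splicing reporter; GFP fluorescence per well restored by corrected splicing of the IVS2-705 intron in EGFP; % of control where 0% means no effect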); conditions: HeLa EGFP-705 splicing reporter, GFP fluorescence, 48 h; series mostly up to 38.3 µM
Method in brief: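 First, HeLa EGFP-705 cells are seeded at 500/well in Optimem with 2% FCS and left overnight. Next, compound or DMSO is added for 2 days. Finally wells are laser-scanned and total peak GFP intensity scored.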

[11] = qHTS Assay for Lipid Storage Modulators (AID 1519; calls by dose curve); conditions: Drosophila S3 cells, BODIPY lipid droplet/cell ratio, laser cytometry, cells loaded with oleic acid; for activity change, negative = inhibition: at 57.5 µM (top of the series)
Method in brief: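 Cells seeded at 5,000 per well were treated with compounds over a concentration series and loaded with oleic acid (400 uM, as added). Lipid droplet fluorescence (488 nm excitation, 500-530 nm channel) was read by laser-scanning cytometry and normalized to 20 uM Triacsin C.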

[12] = target: Ubiquitin carboxyl-terminal hydrolase 1 (Homo sapiens) (UniProt O94782); test: Inhibitors of USP1/UAF1: Pilot qHTS (AID 504865; active means well fitted curve in the direction sought with a large enough effect; an effect the other way counts as inactive or inconclusive; further: nearly all actives have a fitted effect of over 35% in size; further: potency means the concentration at half of the fitted maximal effect); conditions: purified USP1/UAF1, Ub-rhodamine cleavage fluorescence; series mostly up to 54.9 µM
Method in brief: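 Enzyme-free wells gave the negative control, while test wells held 1nM USP1/UAF1 preincubated with compound for 15 min at room temperature. Ub-Rho at 150nM final started the reaction, and fluorescence at 480/540 nm was recorded kinetically.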

[13] = target: Cytochrome P450 1A2 (Homo sapiens) (UniProt P05177); test: p450-cyp1a2 (AID 410; calls by dose curve; further: potency means the concentration at half of the fitted maximal effect;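 on activity change, negative = inhibition: -100% = full effect of reference inhibitor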); conditions: recombinant CYP1A2, luciferin-ME demethylation, luminescence; series mostly up to 57 µM
Method in brief: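 O-Demethylation of luciferin 6' methyl ether by human CYP1A2 is monitored as luciferase luminescence. Substrate sits at Km (100uM); enzyme is 20nM. Values are scaled to 57 uM furafylline as maximal inhibition.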

[14] = target: Cytochrome P450 3A4 (Homo sapiens) (UniProt P08684); test: qHTS Assay for Activators of Cytochrome P450 3A4 (AID 885; active means well fitted curve in the direction sought with a large enough effect; an effect the other way counts as inactive or inconclusive; further: nearly all actives have a fitted effect of over 65% in size); conditions: recombinant CYP3A4, Luciferin-PPXE luminescence, 60 min; series mostly up to 57.1 µM
Method in brief: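 Luminescent readout of luciferin formed from 25 uM Luciferin-PPXE (KM level) by 20 nM CYP3A4 in 200 mM KPO4, with 60 min NADPH-driven reaction at room temperature after 10 min compound exposure. Ketoconazole (57 uM) defined 100% inhibition.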

[15] = target: Cytochrome P450 2C19 (Homo sapiens) (UniProt P33261); test: qHTS Assay for Inhibitors and Substrates of Cytochrome P450 2C19 (AID 899; active means well fitted curve in the direction sought with a large enough effect; an effect the other way counts as inactive or inconclusive; further: potency means the concentration at half of the fitted maximal effect; nearly all actives have a fitted effect of over 60% in size); conditions: recombinant CYP2C19, luciferin-H EGE luminescence; series mostly up to 57.1 µM
Method in brief: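 Human CYP2C19 (5nM) with Luciferin-H EGE at 10uM (its KM) in 50mM KPO4 was preincubated with compound for 10 min at 37C. NADPH regeneration started a 60 min 37C reaction. Luciferin was read by luminescence, normalized to 57uM ketoconazole.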

[16] = target: Cytochrome P450 3A4 (Homo sapiens) (UniProt P08684); test: qHTS Assay for Inhibitors and Substrates of Cytochrome P450 3A4 (AID 884; active means well fitted curve in the direction sought with a large enough effect; an effect the other way counts as inactive or inconclusive; further: potency means the concentration at half of the fitted maximal effect; nearly all actives have a fitted effect of over 50% in size); conditions: recombinant CYP3A4, Luciferin-PPXE luminescence; series mostly up to 57.1 µM
Method in brief: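 Luminescent readout of luciferin produced by CYP3A4 (20 nM) dealkylation of Luciferin-PPXE, 25 uM (its KM). NADPH-driven reaction ran 60 min at RT after 10 min compound preincubation; data scaled to 57 uM ketoconazole as 100% inhibition.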

[17] = measured here: cell count channel max response
[18] = measured here: lipid channel max response

Chain of Cytochrome P450 1A2 (Homo sapiens) (P05177 whole entry, looked up): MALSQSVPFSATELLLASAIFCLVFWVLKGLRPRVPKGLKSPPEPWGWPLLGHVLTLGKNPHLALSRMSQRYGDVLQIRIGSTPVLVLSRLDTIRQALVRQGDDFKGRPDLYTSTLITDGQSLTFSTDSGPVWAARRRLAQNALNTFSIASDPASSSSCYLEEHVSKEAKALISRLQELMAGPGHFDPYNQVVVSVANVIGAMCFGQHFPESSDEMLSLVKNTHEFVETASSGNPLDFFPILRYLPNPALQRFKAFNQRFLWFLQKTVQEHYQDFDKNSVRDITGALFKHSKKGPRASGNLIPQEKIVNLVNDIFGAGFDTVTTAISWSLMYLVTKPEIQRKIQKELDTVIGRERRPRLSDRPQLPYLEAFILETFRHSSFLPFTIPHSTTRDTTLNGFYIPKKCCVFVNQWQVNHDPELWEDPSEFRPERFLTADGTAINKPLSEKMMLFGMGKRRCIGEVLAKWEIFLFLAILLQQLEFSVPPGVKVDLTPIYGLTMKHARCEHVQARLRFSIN
Chain of Cytochrome P450 2C19 (Homo sapiens) (P33261 whole entry, looked up): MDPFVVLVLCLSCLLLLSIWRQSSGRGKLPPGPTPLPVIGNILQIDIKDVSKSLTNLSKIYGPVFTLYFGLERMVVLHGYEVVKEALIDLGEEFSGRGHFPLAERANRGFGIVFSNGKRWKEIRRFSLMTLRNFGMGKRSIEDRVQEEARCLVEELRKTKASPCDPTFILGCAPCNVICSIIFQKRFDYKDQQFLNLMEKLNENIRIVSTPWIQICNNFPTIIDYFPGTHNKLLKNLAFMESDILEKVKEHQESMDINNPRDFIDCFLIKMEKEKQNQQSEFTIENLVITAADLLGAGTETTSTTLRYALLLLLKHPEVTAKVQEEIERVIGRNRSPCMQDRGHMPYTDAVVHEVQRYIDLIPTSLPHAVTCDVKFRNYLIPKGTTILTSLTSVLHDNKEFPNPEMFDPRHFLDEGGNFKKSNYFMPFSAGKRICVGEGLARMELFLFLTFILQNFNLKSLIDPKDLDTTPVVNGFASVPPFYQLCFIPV
Chain of Ubiquitin carboxyl-terminal hydrolase 1 (Homo sapiens) (O94782 whole entry, looked up): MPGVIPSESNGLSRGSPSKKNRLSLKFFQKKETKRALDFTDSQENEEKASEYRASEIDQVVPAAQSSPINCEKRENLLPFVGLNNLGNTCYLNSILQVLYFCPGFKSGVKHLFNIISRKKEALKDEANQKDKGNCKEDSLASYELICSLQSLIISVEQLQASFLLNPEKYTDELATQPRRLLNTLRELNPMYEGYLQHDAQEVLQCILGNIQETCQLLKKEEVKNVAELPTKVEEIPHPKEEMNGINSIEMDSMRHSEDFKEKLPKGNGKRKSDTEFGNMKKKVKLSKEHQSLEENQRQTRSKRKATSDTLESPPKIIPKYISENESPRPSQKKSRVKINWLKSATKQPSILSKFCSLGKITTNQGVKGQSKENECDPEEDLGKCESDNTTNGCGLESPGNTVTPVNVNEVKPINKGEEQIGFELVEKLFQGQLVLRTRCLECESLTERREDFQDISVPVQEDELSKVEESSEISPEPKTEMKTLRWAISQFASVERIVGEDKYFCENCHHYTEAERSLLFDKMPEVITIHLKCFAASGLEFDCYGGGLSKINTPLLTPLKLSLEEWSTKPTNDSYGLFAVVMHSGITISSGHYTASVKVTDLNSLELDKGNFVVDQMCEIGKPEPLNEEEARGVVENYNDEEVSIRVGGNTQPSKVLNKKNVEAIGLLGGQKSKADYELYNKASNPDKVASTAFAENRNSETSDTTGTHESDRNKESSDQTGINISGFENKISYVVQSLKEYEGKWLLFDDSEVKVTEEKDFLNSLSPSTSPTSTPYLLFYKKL
Chain of Lysosomal acid glucosylceramidase (Homo sapiens) (P04062 whole entry, looked up): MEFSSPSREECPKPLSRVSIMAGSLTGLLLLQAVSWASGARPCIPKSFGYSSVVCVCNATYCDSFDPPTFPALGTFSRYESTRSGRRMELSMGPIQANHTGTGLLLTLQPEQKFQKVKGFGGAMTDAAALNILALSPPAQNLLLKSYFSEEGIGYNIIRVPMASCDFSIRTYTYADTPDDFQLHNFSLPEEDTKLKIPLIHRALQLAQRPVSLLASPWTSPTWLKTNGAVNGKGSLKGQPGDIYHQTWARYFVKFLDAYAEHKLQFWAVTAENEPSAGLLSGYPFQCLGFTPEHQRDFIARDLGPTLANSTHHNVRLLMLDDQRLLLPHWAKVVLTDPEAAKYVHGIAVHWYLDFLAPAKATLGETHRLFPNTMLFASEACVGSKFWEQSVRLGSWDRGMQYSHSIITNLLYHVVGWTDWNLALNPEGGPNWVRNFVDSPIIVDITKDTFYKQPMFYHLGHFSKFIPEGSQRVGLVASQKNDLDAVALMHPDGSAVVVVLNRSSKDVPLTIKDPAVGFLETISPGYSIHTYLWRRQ
Chain of 3',5'-cyclic-AMP phosphodiesterase 4B (Homo sapiens) (Q07343 whole entry, looked up): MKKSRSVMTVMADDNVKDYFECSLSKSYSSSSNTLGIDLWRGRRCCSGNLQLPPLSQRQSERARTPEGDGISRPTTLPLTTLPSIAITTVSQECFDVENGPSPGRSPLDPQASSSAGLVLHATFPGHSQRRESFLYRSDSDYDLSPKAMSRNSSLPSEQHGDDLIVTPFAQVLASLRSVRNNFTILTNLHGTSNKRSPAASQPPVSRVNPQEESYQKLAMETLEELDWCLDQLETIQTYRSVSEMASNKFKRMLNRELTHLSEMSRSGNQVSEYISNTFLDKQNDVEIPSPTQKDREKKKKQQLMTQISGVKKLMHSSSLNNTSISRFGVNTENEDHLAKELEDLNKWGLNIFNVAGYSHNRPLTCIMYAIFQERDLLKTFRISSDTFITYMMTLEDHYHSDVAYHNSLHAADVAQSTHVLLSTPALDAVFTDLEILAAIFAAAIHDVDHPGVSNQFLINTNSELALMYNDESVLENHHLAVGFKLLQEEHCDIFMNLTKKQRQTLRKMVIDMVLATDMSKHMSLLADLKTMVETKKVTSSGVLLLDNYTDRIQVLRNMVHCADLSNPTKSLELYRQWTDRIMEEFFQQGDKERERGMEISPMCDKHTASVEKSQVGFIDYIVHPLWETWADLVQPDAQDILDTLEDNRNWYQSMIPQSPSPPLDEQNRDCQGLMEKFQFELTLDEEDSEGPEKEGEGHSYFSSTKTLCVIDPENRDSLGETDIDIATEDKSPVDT
Chain of Cytochrome P450 3A4 (Homo sapiens) (P08684 whole entry, looked up): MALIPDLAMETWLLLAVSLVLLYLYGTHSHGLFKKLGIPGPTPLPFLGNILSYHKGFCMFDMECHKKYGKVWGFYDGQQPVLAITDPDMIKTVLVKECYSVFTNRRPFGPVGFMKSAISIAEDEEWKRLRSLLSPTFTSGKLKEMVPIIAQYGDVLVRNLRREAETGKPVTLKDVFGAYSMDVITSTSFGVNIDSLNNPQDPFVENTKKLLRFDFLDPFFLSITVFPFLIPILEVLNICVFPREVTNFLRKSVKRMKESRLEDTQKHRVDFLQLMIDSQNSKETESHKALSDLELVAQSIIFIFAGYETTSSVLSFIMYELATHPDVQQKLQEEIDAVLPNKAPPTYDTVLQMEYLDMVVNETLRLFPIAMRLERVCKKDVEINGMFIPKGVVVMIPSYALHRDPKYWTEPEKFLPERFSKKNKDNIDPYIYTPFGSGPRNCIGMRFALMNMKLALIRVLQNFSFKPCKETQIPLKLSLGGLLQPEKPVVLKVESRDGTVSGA
Chain of Glucocorticoid receptor (Homo sapiens) (P04150 whole entry, looked up, the tested form may be a part): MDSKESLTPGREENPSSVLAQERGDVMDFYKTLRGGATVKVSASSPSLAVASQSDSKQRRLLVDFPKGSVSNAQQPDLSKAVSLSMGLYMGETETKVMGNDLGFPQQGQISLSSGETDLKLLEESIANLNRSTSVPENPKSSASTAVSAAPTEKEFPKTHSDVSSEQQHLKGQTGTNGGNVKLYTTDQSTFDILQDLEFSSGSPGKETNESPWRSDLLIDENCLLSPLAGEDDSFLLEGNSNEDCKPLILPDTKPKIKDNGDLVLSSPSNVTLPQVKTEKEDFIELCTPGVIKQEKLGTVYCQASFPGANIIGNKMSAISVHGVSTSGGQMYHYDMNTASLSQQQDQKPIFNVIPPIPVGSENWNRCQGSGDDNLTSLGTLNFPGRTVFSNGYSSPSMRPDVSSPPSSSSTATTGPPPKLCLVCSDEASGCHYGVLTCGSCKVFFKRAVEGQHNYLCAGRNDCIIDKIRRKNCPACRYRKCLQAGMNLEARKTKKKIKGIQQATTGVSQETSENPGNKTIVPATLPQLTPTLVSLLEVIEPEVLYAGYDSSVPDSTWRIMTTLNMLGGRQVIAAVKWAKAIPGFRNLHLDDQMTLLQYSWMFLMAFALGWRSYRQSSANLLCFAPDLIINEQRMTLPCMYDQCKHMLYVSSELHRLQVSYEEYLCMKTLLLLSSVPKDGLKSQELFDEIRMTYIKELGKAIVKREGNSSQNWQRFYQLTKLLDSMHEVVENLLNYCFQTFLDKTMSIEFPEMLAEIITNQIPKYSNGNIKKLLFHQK

CN(C)Cc1ccccc1-c1ccc2ncnc(NC3CC3)c2c1
inactive: Potency [1] > 11.4 µM | activity change, negative = inhibition [2] 24% | activity change, negative = inhibition [3] -9.4% | activity, negative = inhibition [4] -14.6% | Potency [5] > 46 µM | Potency [6] > 46 µM | Potency [7] | Potency [8] | Potency [9] | outcome [10] | activity change, negative = inhibition [11] 9.69% | Potency [12]
24.1%: max response [11, 18]
12.6%: max response [11, 17]

N#Cc1ccc(CN2CC[C@@]3(CCCN(S(=O)(=O)c4ccccc4)C3)C2)cc1
7.48%: max response [11, 18]
inactive: Potency [1] > 11.4 µM | activity change, negative = inhibition [2] 0.616% | activity, negative = inhibition [4] -5.91% | Potency [6] > 46 µM | Potency [7] | Potency [8] | activity change, negative = inhibition [11] -4.95%
13.6%: max response [11, 17]
active: Potency [13] 15.8 µM

Cc1cnc(CNc2ccnc(-c3ccc(N(C)C)cc3)n2)cn1
inactive: Potency [1] > 11.4 µM | activity change, negative = inhibition [2] 8.41% | activity change, negative = inhibition [3] -1.95% | Potency [5] > 46 µM | Potency [6] > 46 µM | Potency [7] | Potency [8] | Potency [14] | outcome [10] | activity change, negative = inhibition [11] 8.28%
active: Potency [13] 2.51 µM
1.54%: max response [11, 18]
-9.25%: max response [11, 17]

O=C(Oc1ccccc1)N1CCC2(CC1)CN(c1ccncc1)C2
0.26%: max response [11, 17]
active: Potency [15] 7.94 µM
4.81%: max response [11, 18]
inactive: Potency [1] > 11.4 µM | activity change, negative = inhibition [2] -1.8% | Potency [13] | activity, negative = inhibition [4] -4.7% | Potency [6] > 46 µM | Potency [8] | Potency [14] | activity change, negative = inhibition [11] 1.74%

COc1ccc2[nH]cc(CCNc3nc(-c4ccoc4)nc4ccccc34)c2c1
inactive: activity change, negative = inhibition [2] -4.09% | activity, negative = inhibition [4] -9.95% | Potency [5] > 46 µM | Potency [6] > 46 µM | Potency [7] | Potency [14] | Potency [9] | outcome [10] | activity change, negative = inhibition [11] 9.94%
active: Potency [1] 8.61 µM | Potency [13] 0.398 µM | Potency [16] 3.16 µM | Potency [15] 1.58 µM
6.9%: max response [11, 17]
18.2%: max response [11, 18]

CNc1ncnc2ccc(-c3ccccc3OC)cc12
0.542%: max response [11, 18]
inactive: Potency [1] > 11.4 µM | activity change, negative = inhibition [2] 0.353% | activity change, negative = inhibition [3] 15.1% | Potency [5] > 46 µM | Potency [6] > 46 µM | Potency [7] | Potency [8] | Potency [14] | Potency [9] | outcome [10] | activity change, negative = inhibition [11] 1.03% | Potency [12]
active: Potency [13] 2.51 µM
0.392%: max response [11, 17]

O=C(c1cc(C(F)(F)F)cc(C(F)(F)F)c1)N1CCC[C@@]2(CCN(c3ccncc3)C2)C1
inactive: Potency [1] > 11.4 µM | activity change, negative = inhibition [2] 6.68% | Potency [13] | activity, negative = inhibition [4] 1.59% | Potency [6] > 46 µM | Potency [7] | Potency [8] | Potency [14] | activity change, negative = inhibition [11] 1.83%
active: Potency [16] 6.31 µM
-5.86%: max response [11, 18]
-11%: max response [11, 17]

c1ccc2c(Nc3ccncc3)nc(-c3ccc4c(c3)OCO4)nc2c1
5.68%: max response [11, 17]
inactive: activity change, negative = inhibition [2] 4.72% | activity, negative = inhibition [4] -10.5% | Potency [5] > 46 µM | Potency [6] > 46 µM | Potency [7] | Potency [14] | Potency [9] | outcome [10] | activity change, negative = inhibition [11] -19.5%
-11.9%: max response [11, 18]
active: Potency [1] 2.47 µM | Potency [13] 1.26 µM | Potency [16] 0.501 µM | Potency [15] 3.98 µM | Potency [12] 39.8 µM

O=C(c1cc(C(F)(F)F)cc(C(F)(F)F)c1)N1CCC2(CC1)CN(Cc1ccccc1)C2
inactive: Potency [1] > 11.4 µM | activity change, negative = inhibition [2] -4.34% | Potency [13] | activity, negative = inhibition [4] 9.42% | Potency [6] > 46 µM | Potency [7] | Potency [8] | activity change, negative = inhibition [11] 1.87%
24.8%: max response [11, 18]
22.2%: max response [11, 17]

O=c1cnc2cnc(N3CCOCC3)nc2n1C[C@H]1CCCO1
13.3%: max response [11, 17]
active: Potency [13] 10 µM
22.5%: max response [11, 18]
inactive: Potency [1] > 11.4 µM | activity change, negative = inhibition [2] 2.78% | activity, negative = inhibition [4] -3.88% | Potency [5] > 9.22 µM | Potency [6] > 46 µM | Potency [7] | Potency [8] | Potency [14] | activity change, negative = inhibition [11] 5.43%
